Most compounds without a hit are left out; they make up all but 3.7% or so of the library.
GPR7 antag: GPR7 receptor antagonists, primary screen, cell-based, fluorescence, single concentration. Neuropeptides B/W receptor type 1 (Homo sapiens), P48145. GPR7-expressing cells, fluorescence antagonist assay. inhibition, % at 4.4 µM. 290,000 tested, 1.1% active; in the data active means inhibition above about 16%, passing the limit was not always enough;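 further: cells stimulated with the agonist NPW; 0% = agonist with vehicle and 100% = vehicle without agonist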
Kir21 inh: inhibitors of mouse Kir2.1 inward-rectifier potassium channel; Inward rectifier potassium channel 2 (Mus musculus), P35561; HEK293-Kir2.1, FluxOR thallium flux fluorescence; active compounds read low; B-score at 10 µM; 310,000 tested, 0.85% active;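 active means fluorescence ratio B-score at or below minus 3 SD of library scores, with starting-brightness B-score within 2 SD, cut at about -4.2 in these data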;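 further: channel flux triggered by added potassium and thallium sulfate stimulus; B-score of peak minus minimum fluorescence over baseline after thallium stimulus; more negative B-score means stronger Kir2.1 block with less thallium influx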
CHT allo act: CHT positive allosteric modulators, primary screen, cell-based, membrane potential dye, choline EC20. CHT-expressing cells; active compounds read high; LV-AA mutant CHT in HEK293 cells. B-score at 10 µM. 310,000 tested, 0.49% active. High affinity choline transporter 1 (Homo sapiens), Q9GZV3;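 active means initial fluorescence not abnormally high and integrated response B-score, plate-corrected, over 3 SD above library mean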
CHT block: inhibitors of human choline transporter CHT; High affinity choline transporter 1 (Homo sapiens), Q9GZV3; CHT-expressing cells, membrane potential dye, choline response; active compounds read low; B-score at 10 µM; 310,000 tested, 0.86% active; AID 488975, 2010;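 active means B-score over 3 SD under the library average, and starting fluorescence ratio not unusually high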;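 further: choline stimulus applied at its EC90 after an EC20 pre-addition; B-score computed on integrated fluorescence ratio after choline addition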
ANO1 block: TMEM16A chloride channel inhibitors, primary screen, cell-based, HTS; HEK293 TMEM16A/YFP iodide influx fluorescence, ionomycin; normalized B-score (activity score, 25-100; higher = stronger inhibition) at 10 µM; AID 588511, 2011; Anoctamin-1 (Mus musculus), Q8BHY3; 310,000 tested, 1.2% active;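 active means ratio plate-corrected score three or more library SD toward inhibition, starting fluorescence score within five deviations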;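 further: score derived from kinetic fluorescence span divided by baseline fluorescence per well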
Target sequence (Q8BHY3 whole entry, looked up): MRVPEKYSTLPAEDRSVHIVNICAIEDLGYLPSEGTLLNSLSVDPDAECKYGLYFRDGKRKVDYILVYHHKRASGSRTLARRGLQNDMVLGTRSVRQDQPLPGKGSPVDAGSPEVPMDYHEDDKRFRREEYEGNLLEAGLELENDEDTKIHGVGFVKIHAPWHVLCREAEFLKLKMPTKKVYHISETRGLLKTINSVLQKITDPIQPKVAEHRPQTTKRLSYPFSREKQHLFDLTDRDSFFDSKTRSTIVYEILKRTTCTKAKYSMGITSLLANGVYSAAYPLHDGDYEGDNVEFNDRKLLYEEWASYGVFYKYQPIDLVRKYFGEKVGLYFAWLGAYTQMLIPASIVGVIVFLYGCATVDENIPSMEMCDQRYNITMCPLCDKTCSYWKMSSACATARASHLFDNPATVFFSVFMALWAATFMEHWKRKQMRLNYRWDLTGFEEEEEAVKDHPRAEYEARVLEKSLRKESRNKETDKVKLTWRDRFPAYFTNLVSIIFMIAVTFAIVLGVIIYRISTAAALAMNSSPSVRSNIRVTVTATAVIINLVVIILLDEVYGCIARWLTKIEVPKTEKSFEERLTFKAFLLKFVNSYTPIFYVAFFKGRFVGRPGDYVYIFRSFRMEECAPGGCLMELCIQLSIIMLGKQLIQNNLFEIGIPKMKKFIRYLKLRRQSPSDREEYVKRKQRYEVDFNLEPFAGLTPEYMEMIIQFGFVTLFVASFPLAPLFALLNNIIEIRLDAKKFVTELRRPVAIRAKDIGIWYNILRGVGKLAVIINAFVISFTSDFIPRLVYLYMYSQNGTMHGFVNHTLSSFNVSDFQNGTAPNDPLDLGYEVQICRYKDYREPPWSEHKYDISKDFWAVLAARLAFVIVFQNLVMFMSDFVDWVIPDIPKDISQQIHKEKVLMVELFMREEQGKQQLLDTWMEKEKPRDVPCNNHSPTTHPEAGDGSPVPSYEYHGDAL
TMEM16A act: TMEM16A chloride channel activators or potentiators, primary screen, cell-based, HTS | HEK293 TMEM16A/YFP-H148Q/I152L, iodide quench fluorescence; active compounds read low | 340,000 tested, 0.3% active | B-score at 10 µM | Anoctamin-1 (Mus musculus), Q8BHY3 | AID 623877, 2012;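 active means fluorescence-ratio B-score plate-corrected deviation score at least 3 library SD below zero, with starting fluorescence score within 5 deviations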;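 further: channel opened by trigger with iodide after compound preincubation; score built on the fluorescence ratio of max minus min over baseline; more negative score means more quench and so TMEM16A activation or potentiation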
CHT block conf: CHT inhibitors, confirmation, cell-based, membrane potential dye, duplicate; shares compounds with CHT block; CHT-expressing cells, choline membrane potential dye; LV-to-AA substituted CHT, HEK293 cells; CHT activity remaining % of control (active compounds read low), % at 10 µM; 2,400 tested, 70% active; AID 493221, 2011;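 active means choline transporter activity left, mean of duplicates at 10 µM, below buffer-only control mean minus 3 SD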;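 further: depolarization triggered by choline at its EC90 following an EC20 pre-addition; 0% = hemicholinium-3 full block and 100% = buffer-only control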
HEK293 MPD ctr: membrane potential effects in parental HEK293, counter-screen for CHT inhibitor project, cell-based, membrane potential dye. 2,400 tested, 4% active. shares compounds with CHT block. choline response; active = decrease or increase beyond buffer ±3SD. AID 493222, 2011. membrane potential ratio readout (active if shifted either direction beyond buffer ±3SD; no single direction) at 10 µM;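 further: parental cells lack the transporter so any hit is non-specific; ratio is peak minus trough fluorescence over baseline after EC90 choline challenge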
An asterisk follows results filed as active; i = inactive; · = no result shown.

SMILES | GPR7 antag | Kir21 inh | CHT allo act | CHT block | ANO1 block | TMEM16A act | CHT block conf | HEK293 MPD ctr
Oc1c(Br)cc(Br)cc1C=Nc1ccc2c(c1)OCCO2 | -11 | -0.58 | i | -5.3* | i | i | i | i
CCCCCc1cc(=O)oc2c(C(CCN3CCCCC3)c3cc(OC)c(OC)c(OC)c3)c(OC)cc(OC)c12 (stereo not given) | · | -1.5 | i | -6.1* | i | i | 51%* | i
CCn1cc(C(=O)NCCCN2CCCC(C)C2)c(=O)c2cc(S(=O)(=O)N3CCc4ccccc4C3)ccc21 (stereo not given) | -15 | -0.7 | i | -16* | i | i | 20%* | 3.6*
CC(C)(C)[C@H]1CCC(=O)N([C@H](CN=[N+]=[N-])Cc2ccccc2)CC1 | 19 | -1.8 | i | -5.1* | i | i | i | i
CC(=O)C1=C(O)C=C(c2ccco2)CC1c1ccco1 (stereo not given) | 3 | 0.88 | i | -5.1* | i | i | i | i
CCOc1ccc(NC(=O)CN(C)S(=O)(=O)c2ccc(-c3ccc(=O)[nH]n3)s2)cc1 | -7 | 3.4 | i | i | i | i | · | ·
COc1ccccc1NC(=O)c1coc(=O)c(Br)c1 | 0 | 0.28 | i | i | i | i | · | ·
O=C(/C=C/c1ccccc1[N+](=O)[O-])N1CCN(C(=O)c2ccco2)CC1 | -1 | -0.04 | i | i | i | i | · | ·
CC1CCCCN1C(=O)c1ccc(C(=O)Nc2ccc(F)cc2)cc1 (stereo not given) | · | · | i | -6.4* | i | i | 45%* | i
COc1ccc(N2CCN(C(=O)CCC(=O)N3CC(C)Oc4ccccc43)CC2)cc1 (stereo not given) | -1 | -1.1 | i | i | i | i | · | ·
Cc1nnc(SCC(=O)Nc2sc3c(c2C#N)CCCCC3)n1N | -3 | 0.94 | i | i | i | i | · | ·
C#CC[N+](CC)(CC)CC#Cc1ccccc1 | 6 | 0.73 | i | -7.7* | i | i | 35%* | i
CC(C)(C)NC(=O)CN(C(=O)c1csnn1)c1cccc2c1CCCC2 | -3 | -0.97 | i | i | i | i | · | ·
CCc1cccc(CC)c1NC(=O)c1cccc(NC(=O)c2ccccc2)c1 | 19 | 1.3 | i | -5.6* | i | i | 65%* | i
CCOC(=O)C(Cc1ccccc1)NC(=O)CCCC(=O)c1ccccc1 (stereo not given) | 21 | 0 | i | -5.9* | i | i | 45%* | i
Cc1occc1C(=O)N1CCN(S(=O)(=O)c2ccc(F)cc2)CC1 | · | · | · | · | · | i | · | ·
CN(C)c1cc[n+](CC(=O)c2ccc(OC(F)F)cc2)cc1 | 6 | -0.06 | i | i | i | i | · | ·
OC1(C(F)(F)F)CC(c2ccc3ccccc3c2)=NO1 (stereo not given) | -8 | 0.62 | i | i | i | i | · | ·
O=C1c2cccc(OCC(=O)N3N=C(c4cccs4)CC3c3ccc(F)cc3)c2CCN1Cc1cccnc1 (stereo not given) | 4 | 0.01 | i | i | i | i | · | ·
Cc1ccc(NC(=S)Nc2ccc3[nH]c(=O)[nH]c3c2)cc1C | -12 | 0.43 | i | -6.9* | i | i | 63%* | i
Cc1ccc(-c2nnc(N3CC(C)OC(C)C3)c3ccccc23)cc1 (stereo not given) | -17 | -1.5 | i | -7.5* | i | i | 59%* | i
COc1cc2c(cc1OC)-c1cc(NC3CCCCCCC3)nc(=O)n1CC2 | -17 | -0.38 | i | -7.6* | i | i | 27%* | i
Cc1ccc(S(=O)(=O)N2CCC(=O)N(CCOCc3ccc(Cl)cc3)CC2)cc1 | -2 | -2.1 | i | i | i | i | · | ·
c1ccc(CCc2nn3c(Cc4ccccc4)nnc3s2)cc1 | 21 | 0.4 | i | -5.4* | i | i | 56%* | i
COc1ccc(-n2c(C)cc(C(=O)CSc3nnc(-c4ccoc4C)n3C)c2C)cc1 | 0 | -1.3 | i | -5.1* | i | i | 66%* | i
SMILES | GPR7 antag | Kir21 inh | CHT allo act | CHT block | ANO1 block | TMEM16A act | CHT block conf | HEK293 MPD ctr
CCCn1c(=O)c2ccccc2n2c(SCCOc3ccccc3)nnc12 | 17 | -0.27 | i | -6.2* | i | i | i | i
COc1ccc(-n2c(COc3ccc(Cl)cc3)nnc2SCc2ccc(C#N)cc2)cc1 | 4 | 1.1 | i | i | i | i | · | ·
CCCn1nnc(NC(=O)c2ccc3c(c2)OCO3)n1 | -7 | 0.13 | i | i | i | i | · | ·
COc1ccc(Cc2nnc(NC(=O)c3ccccc3[N+](=O)[O-])s2)cc1 | -11 | 1.3 | i | -7.1* | i | i | 26%* | i
Cc1cc(C)nc(N2CCC(C(=O)NCc3cccs3)CC2)n1 | -15 | 1.5 | i | -8.3* | i | i | i | i
Cc1ccc(S(=O)(=O)N2CCN(C(=O)COC(=O)CCOc3ccccc3)CC2)c(C)c1 | · | · | · | · | · | i | · | ·
C=CCn1cc(C(=O)NCCCN(CC)CC)c(=O)c2cc(S(=O)(=O)N3CCC(C)CC3)ccc21 | -12 | -0.71 | i | -8.6* | i | i | 26%* | i
CCOC(=O)c1c(NC(=O)C2C3C=CC(C3)C2C(=O)O)sc2c1CCC(CC)C2 (stereo not given) | 1 | 1.4 | i | -5* | i | i | 27%* | i
CCCCn1c(=O)c2c(nc3n2CCCN3Cc2ccccc2)n(C)c1=O | 18 | -1.9 | · | · | · | i | · | ·
COc1ccc2nc3oc(C(=O)Nc4ccc(OC)c(OC)c4)cc3cc2c1 | -1 | 0.94 | i | i | i | i | · | ·
Cc1ccccc1OCC(=O)Nc1ccc2c(c1)COC2=O | 6 | 0.5 | i | i | i | i | · | ·
O=C(CO/N=C\c1ccccc1)Nc1ccccc1C(=O)N1CCOCC1 | -11 | -1.5 | i | i | i | i | · | ·
Clc1ccc(Cn2cccn2)cn1 | -17 | -0.1 | i | i | i | i | · | ·
